Measurements taken from the supplement of paper PMC7261846.
± gives the uncertainty stated by the source.

System: Candida albicans SNY425 biofilm
Test: biofilm OD600 with compound plus antifungal (OD600 (absorbance)); higher = more biofilm remaining
[1] = assay detail: disruption of 24-h mature biofilm (compound + antifungal for a second 24 h)
[2] = assay detail: sustained inhibition (compound + antifungal during 90-min adherence and 24-h growth)

SMILES	biofilm OD600 [1]	biofilm OD600 [2]
CC1CNc2c(cccc2S(=O)(=O)N[C@@H](CCCNC(=N)N)C(=O)N2CC[C@@H](C)C[C@@H]2C(=O)O)C1 (stereo not given in full) [Argatroban] + CC[C@H](C)C[C@H](C)CCCCCCCCC(=O)N[C@H]1C[C@@H](O)[C@@H](NCCN)NC(=O)[C@@H]2[C@@H](O)CCN2C(=O)[C@H]([C@H](O)CCN)NC(=O)[C@H]([C@H](O)[C@@H](O)c2ccc(O)cc2)NC(=O)[C@@H]2C[C@@H](O)CN2C(=O)[C@H]([C@@H](C)O)NC1=O [caspofungin] (first compound 12.5 µM)	0.285 ± 0.017	0.182 ± 0.0063
COC(=O)C[C@H](NC(=O)[C@H](C)NC(=O)[C@@H](NC(=O)OCc1ccccc1)C(C)C)C(=O)CF + OC(Cn1cncn1)(Cn1cncn1)c1ccc(F)cc1F [fluconazole] (first compound 12.5 µM)	0.283 ± 0.0098	0.12 ± 0.0089
CC(C)C[C@H](NC(=O)[C@H]1O[C@@H]1C(=O)O)C(=O)NCCCCN=C(N)N + C[C@@H]1[C@H](O)[C@@H](C)/C=C/C=C/C=C/C=C/C=C/C=C/C=C/[C@H](O[C@@H]2O[C@H](C)[C@@H](O)[C@H](N)[C@@H]2O)C[C@@H]2O[C@](O)(C[C@@H](O)C[C@@H](O)[C@H](O)CC[C@@H](O)C[C@@H](O)CC(=O)O[C@H]1C)C[C@H](O)[C@H]2C(=O)O [amphotericin B] (first compound 12.5 µM)	0.266 ± 0.0082	0.209 ± 0.0073
O=c1oc(Cl)c(Cl)c2ccccc12 [3,4-Dichloroisocoumarin] + OC(Cn1cncn1)(Cn1cncn1)c1ccc(F)cc1F [fluconazole] (first compound 12.5 µM)	0.237 ± 0.011	0.154 ± 0.014
NC(N)=NCCC[C@H](NC(=O)[C@@H]1CCCN1C(=O)[C@H](N)Cc1ccccc1)C(=O)CCl + C[C@@H]1[C@H](O)[C@@H](C)/C=C/C=C/C=C/C=C/C=C/C=C/C=C/[C@H](O[C@@H]2O[C@H](C)[C@@H](O)[C@H](N)[C@@H]2O)C[C@@H]2O[C@](O)(C[C@@H](O)C[C@@H](O)[C@H](O)CC[C@@H](O)C[C@@H](O)CC(=O)O[C@H]1C)C[C@H](O)[C@H]2C(=O)O [amphotericin B] (first compound 12.5 µM)	0.291 ± 0.0073	0.213 ± 0.0082
